The AC50 is the concentration at which the activity in the assay is half-maximal.

Activity calls are given as the source filed them. How the source made its calls: active means hit-call score of the fitted dose curve at least 0.9, where 1 is the maximum; inactive means score below 0.9.

Tumor necrosis factor (Homo sapiens), sequence (P01375 whole entry, looked up): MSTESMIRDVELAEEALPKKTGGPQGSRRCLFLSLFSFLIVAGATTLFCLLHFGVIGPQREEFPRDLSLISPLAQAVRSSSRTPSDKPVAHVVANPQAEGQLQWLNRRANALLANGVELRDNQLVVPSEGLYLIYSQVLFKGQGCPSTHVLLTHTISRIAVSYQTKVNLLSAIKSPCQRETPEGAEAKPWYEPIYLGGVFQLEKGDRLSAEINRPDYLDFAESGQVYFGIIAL

Read-out in the experiment: Tumor necrosis factor (Homo sapiens) (UniProt P01375)
Kind of experiment: BSK_LPS_TNFa: BioMAP Diversity Plus: LPS Assay for Tumour Necrosis Factor alpha (TNFa) Biomarker Activity (AID 2283085). The following applies: primary human HUVEC with PBMC; actives raise or lower the signal. The protocol:
BSK_LPS is a cell-based, multiplexed-readout assay that uses umbilical vein endothelium and peripheral blood mononuclear cells, a human vascular primary cell co-culture, with measurements taken at 24 hours after chemical dosing in a 96-well plate.BSK_LPS_TNFa is an assay component measured in the BSK_LPS assay. It measures TNF-a antibody related to regulation of gene expression using ELISA technology.Data from the assay component BSK_LPS_TNFa was analyzed into 1 assay endpoint. This assay endpoint, BSK_LPS_TNFa, was analyzed with bidirectional fitting relative to DMSO as the negative control and baseline of activity. Using a type of binding reporter, gain or loss-of-signal activity can be used to understand changes in the signaling as they relate to the gene TNF. Furthermore, this assay endpoint can be referred to as a primary readout, because this assay has produced multiple assay endpoints where this one serves a signaling function. To generalize the intended target to other relatable targets, this assay endpoint is annotated to the cytokine intended target family, where the subfamily is inflammatory factor.
The levels of cell surface (or secreted, indicated by the prefix "s") biomarker endpoints were measured by ELISA. Overt cytotoxicity to cells in confluent adherent cultures (all systems other than the BT system) was assessed by measuring total protein levels using sulforhodamine B (SRB) staining in parallel cultures at the time of biomarker measurements, indicated as SRB endpoints. For proliferation assays for adherent cell types, individual cell types are cultured at sub-confluence and relative cell numbers quantified by SRB staining at time points optimized for each system (48 h: 3C and CASM3C systems; 72 h: BT and HDF3CGF systems; 96 h: SAg system). SRB was performed by staining cells with 0.1% SRB after fixation with 10% TCA and reading wells at 560 nm.Viability and proliferation of PBMC (T cells) was quantified by Alamar Blue reduction for the SAg and BT systems. For PBMC viability (referred to as PBMC Cytotoxicity within the assay endpoint names), cells were plated (75,000/well in a 96-well plate) and then chemical samples added for 1 h before addition of activators, SEB and TSST-1 (20 ng/mL final concentration each). Cells were incubated for 90 h. Then, Alamar Blue (20 uL/well) (Invitrogen, Cat DAL1100) was added for 6 h, and the plates were read with a fluorescence microplate reader at 546/580 nm (excitation/emission). For PBMC proliferation, cells were plated and activated as above but incubated for only 16 h prior to addition of Alamar Blue. Plates were read after 6 h.
With `C=C(C)C(=O)OCCOCCOCCOCCOC(=O)C(=C)C`, the outcome was inactive.
On the same count and under the same terms, for `CN(C)C(=O)Nc1ccc(Oc2ccc(Cl)cc2)cc1` the value was “inactive”; for `CS(=O)(=O)OCCCCOS(C)(=O)=O`, “inactive”.
Regarding `COc1ccc(OC)c(N=Nc2c(O)ccc3ccccc23)c1`, the AC50 was 20 µM (active).
`CSCCC=O`: the result was inactive.
As to `O=C1OC2(c3ccccc31)c1ccc(O)c(Br)c1Oc1c2ccc(O)c1Br`, the outcome was inactive.
For `CC(C)(C)CC(C)(C)c1ccc(OCCOCC[N+](C)(C)Cc2ccccc2)cc1`, the AC50 is 8.89 µM (active).
As for `C=C(C)C(=O)OCC(CC)(COC(=O)C(=C)C)COC(=O)C(=C)C`, the outcome was inactive.
For `CC(C=O)Cc1ccc(C(C)(C)C)cc1` (stereo not given), the result was inactive.
For `C=C(C)C(=O)OCCOCCOCCOC(=O)C(=C)C`, the outcome was inactive.
Take `CN(C)C(=S)SC(=S)N(C)C`: the result was inactive.
`c1ccc(Oc2ccccc2)cc1`: the result was inactive.
On the same count and under the same terms, for `CCCCCC(C=O)=Cc1ccccc1` the value was “inactive”.
Take `CN(c1nccc(=O)[nH]1)C1CCN(c2nc3ccccc3n2Cc2ccc(F)cc2)CC1`: the outcome was inactive.
`CCCCCCCCCCCCCCCC(=O)OC/C=C(C)/C=C/C=C(C)/C=C/C1=C(C)CCCC1(C)C`: the result was inactive.
With `Oc1c(Cl)cc(Cl)c(Cl)c1Cc1c(O)c(Cl)cc(Cl)c1Cl`, the AC50 is 20 µM (active).
For `COc1ccc(CCN2CCC(Nc3nc4ccccc4n3Cc3ccc(F)cc3)CC2)cc1`, the outcome was inactive.
Regarding `CCCCCCC(CO)CCCC` (stereo not given), the outcome was inactive.
For the compound `O=C1OC[C@H](Cc2cccc(O)c2)[C@H]1Cc1cccc(O)c1`, the outcome was inactive.
Consider `Cc1cc(CCC(=O)OCCOCCOCCOC(=O)CCc2cc(C)c(O)c(C(C)(C)C)c2)cc(C(C)(C)C)c1O`, for which the result was inactive.
In the case of `CC(=O)Nc1ccc(C(=O)CCl)cc1`, the AC50 was 4.58 µM (active).
Take `COc1cc(Cl)c(OC)cc1N`: the result was inactive.
With `C[C@@H]1CCN(C(=O)[C@H](CCCN=C(N)N)NS(=O)(=O)c2cccc3c2NC[C@H](C)C3)[C@@H](C(=O)O)C1`, the outcome was inactive.
For `CCCCOC(=O)CCCCCCCC(=O)OCCCC`, the outcome was inactive.
On to `CS(=O)(=O)c1ccc(C2=C(c3ccccc3)C(=O)OC2)cc1`, for which the result was inactive.
As to `O=CN1CCOCC1`, the outcome was inactive.
In the case of `CC(CN=Cc1ccccc1O)N=Cc1ccccc1O` (stereo not given), the outcome was inactive.
In the case of `C1=CC2C3C=CC(C3)C2C1` (stereo not given), the outcome was inactive.
Take `CC(=O)c1c(C)c([N+](=O)[O-])c(C(C)(C)C)c([N+](=O)[O-])c1C`: the outcome was inactive.
As to `CC(C)(N=C=O)c1cccc(C(C)(C)N=C=O)c1`, the result was inactive.
As for `O=C1c2ccccc2C(=O)c2c(O)ccc(O)c21`, the AC50 is 1.21 µM (active).
For `CC(=O)C1(C)CC2=C(CCCC2(C)C)CC1C` (stereo not given), the outcome was inactive.
The same measure, in the same setting: for `CC=Cc1ccc(OCC)c(O)c1` the value was “inactive”.
As for `CC1(C)C2=CCCC(C)(C)[C@]23CC[C@H]1C3`, the outcome was inactive.
As to `Clc1cc(Cl)c(-c2c(Cl)c(Cl)cc(Cl)c2Cl)cc1Cl`, the result was inactive.
The same measure, in the same setting: for `O=C(Nc1ccc2c(O)c(N=Nc3ccc(N=Nc4ccc(S(=O)(=O)O)cc4)cc3)c(S(=O)(=O)O)cc2c1)c1ccccc1` the value was “inactive”.
Regarding `c1ccc(CCc2ccccc2)cc1`, the result was inactive.
For the compound `C=CC(C)(O)CCC=C(C)C` (stereo not given), the outcome was inactive.
The same measure, in the same setting: for `CCN(CC)C(=O)N(CC)CC` the value was “inactive”; for `IC(I)I`, “inactive”.
